# Records with an inconclusive call do not appear. The source made the active and inactive calls. Calls follow the shape of the dose curve; as a rule, active = well fitted cell-killing curve with a large enough effect in the repeat runs; inconclusive = weak or mixed curves, or effect the other way; inactive = flat fitted curve, though single readings scatter.
# Experiment: qHTS assay to identify small molecule agonists of the constitutive androstane receptor (CAR) signaling pathway - cell viability counter screen (AID 1224836); also: nearly all actives have a fitted effect of over 45% in size
# Conditions: HepG2-CYP2B6-hCAR viability, CellTiter-Fluor, 23 h, PK11195 added to every well; series mostly up to 92.4 µM; viability change, negative = cytotoxic: at the top concentration
# Source text: U.S. Tox21 Program National Center for Advancing Translational Sciences [NCATS] NIH Chemical Genomics Center [NCGC] U.S. Environmental Protection Agency [EPA] National Institutes of Environmental Health Sciences [NIEHS] National Toxicology Program [NTP] U.S. Food and Drug Administration [FDA] Tox21 Assay Overview: The constitutive androstane receptor (CAR) is a nuclear receptor which regulates multiple drug metabolizing enzymes (DMEs) and transporters. Activating CAR will generally increase the transcription and subsequent translation of CYP2B6 and CYP3A4. These two DMEs represent about 50% of the drug metabolizing potential in the body. […] Recently, there have also been studies performed indicating CARs role in energy metabolism and cancer therapy. Therefore, inducing CARs activity could have a potential effect on diabetes and cancer. Identifying environmental toxins and compounds which modulate CAR, through the use of the Tox21 10K compound collection, will be an important step in determining the toxicity and potential therapeutic effects these factors will have on the human body. To differentiate true CAR agonists from cytotoxic substances, the assay is multiplexed with a cell viability assay.
# Tox21 Assay Protocol Summary: A double-stable (hCAR and CYP2B6-2.2kb) transfected cell line, derived from human hepatoma (HepG2) cells, was utilized for the duration of the quantitative high-throughput screens. The HepG2-CYP2B6-hCAR cells were dispensed at 2500 cells/4 uL/well in 1536-well white solid bottom plates using a Multidrop Combi. After the assay plates were incubated at 37 C/5% CO2 for 4 hrs, 23 nL of compounds at 15 concentrations (from 5-48 columns) or positive control (from 1 to 4 columns) were transferred to the assay plates using a Pintool station. One uL of PK11195 (final concentration = 0.75 uM) was added, using a Flying Reagent Dispenser, inside each well. After a 23 hr incubation period at 37 C/5% CO2, 1 uL of CellTiter-Fluor reagent was added into each well of the assay plates using a Flying Reagent Dispenser. The fluorescence intensity in the plates was then measured using a ViewLux plate reader.
# % is scaled to controls: 0 for no effect and ±100 for the full control effect.
row,Structure (SMILES),"viability change, negative = cytotoxic"
1,CC1OC1C1CCC2(C)OC2C1 (stereo not given),1.43% (inactive)
2,C=CC(C)(CCC=C(C)C)OC(=O)CC (stereo not given),5.76% (inactive)
3,NC(=O)N[C@@H](CCC(=O)O)C(=O)O,5.11% [at 42.5 µM] (inactive)
4,O=C(c1ccccc1O)c1ccccc1O,1.15% (inactive)
5,CCCC[N+](C)(CCCC)CCCC,0.116% (inactive)
6,CC[N+](C)(CC)CCOC(=O)C1c2ccccc2Oc2ccccc21,2.2% [at 42.5 µM] (inactive)
7,COC(=O)C1=C(C)NC(C)=C(C(=O)OC(C)C)C1c1cccc2nonc12 (stereo not given),-8.37% [at 42.5 µM] (inactive)
8,CC(=O)C1CCCCC1=O (stereo not given),-2.97% (inactive)
9,NC(=O)N1c2ccccc2CC(=O)c2ccccc21,-0.907% [at 42.5 µM] (inactive)
10,O=C(CO)[C@@H](O)[C@H](O)[C@H](O)CO,0.327% (inactive)
11,Cc1nc2ccc(CN(C)c3ccc(C(=O)N[C@@H](CCC(=O)O)C(=O)O)s3)cc2c(=O)[nH]1,-4.24% [at 42.5 µM] (inactive)
12,C[N+]1(CC2COC(c3ccccc3)(c3ccccc3)O2)CCCCC1 (stereo not given),1.16% [at 19 µM] (inactive)
13,CN1CC(=O)N/C1=N/C(=O)Nc1cccc(Cl)c1,3.42% [at 42.5 µM] (inactive)
14,CC(=O)N[C@H]1[C@H]([C@H](O)[C@H](O)CO)OC(C(=O)O)=C[C@@H]1N=C(N)N,-3.21% [at 42.5 µM] (inactive)
15,COc1ccccc1OCC1CNC(=O)O1 (stereo not given),5.26% [at 42.5 µM] (inactive)
16,CC(C)C(=O)OC(=O)C(C)C,4.09% (inactive)
17,CC1(C)[C@@H]2CC[C@@]1(C)[C@H](O)C2,5.9% (inactive)
18,[O-][n+]1cccc(CO)c1,4.97% [at 42.5 µM] (inactive)
19,O=S(=O)(O)c1cccc(S(=O)(=O)O)c1,1.8% (inactive)
20,CCCOC(=O)CC,5.71% (inactive)

row,Structure (SMILES),"viability change, negative = cytotoxic"
1,COc1cc(C(=O)OC(COCCC(C)C)CN2CCOCC2)cc(OC)c1OC (stereo not given),-0.724% [at 42.5 µM] (inactive)
2,CC(C)(C)C(=O)c1ccccc1,1.31% (inactive)
3,CCC(C)(CCCC(C)C)OC(C)=O (stereo not given),5.37% (inactive)
4,CCCCCCCCCC[N+](C)(C)[O-],3.47% (inactive)
5,N[C@H](C(=O)O)[C@@H](O)c1ccc(O)c(O)c1,-1.25% [at 42.5 µM] (inactive)
6,CCOC(=O)C1=NOC(c2ccccc2)(c2ccccc2)C1,5.11% (inactive)
7,CC(C)(C)c1ccc(-c2ccc(C(C)(C)C)cc2)cc1,-1.29% (inactive)
8,O=S(=O)(O)c1cccc2c(S(=O)(=O)O)cccc12,0% (inactive)
9,CN1CCC(=C2c3ccccc3CCc3cccnc32)CC1,-17.5% [at 42.5 µM] (inactive)
10,CCOC(=O)COc1cc(-n2ncc(C(F)(F)F)c(C)c2=O)c(F)cc1Cl,-0.751% (inactive)
11,COc1cc2c(cc1OC)-c1cc3ccc(OC)c(OC)c3c[n+]1CC2,-23.2% (inactive)
12,COCCOC[C@H](CC1(C(=O)NC2CCC(C(=O)O)CC2)CCCC1)C(=O)Oc1ccc2c(c1)CCC2 (stereo not given in full),-0.45% (inactive)
13,N[C@@H](CCC(=O)O)C(=O)O,8.19% (inactive)
14,NC(=O)NC1N=C([O][Al])NC1=O (stereo not given),2.32% [at 42.5 µM] (inactive)
15,CC(C)[C@H]1CC[C@@H](C)CC1=O,1.06% (inactive)
16,C=CN1CCCCCC1=O,-1.02% (inactive)
17,CCCCCCCCCCCCCCCCCCO,-1.23% [at 42.5 µM] (inactive)
18,c1ccc(Cc2ccccc2)cc1,-1.77% (inactive)
19,Nc1ccn([C@@H]2O[C@H](CO)[C@@H](O)[C@@H]2O)c(=O)n1,3.36% (inactive)
20,Cc1ccc(C(=O)c2ccc(CC(=O)O)n2C)cc1,-0.292% [at 42.5 µM] (inactive)
